# A number with no mark means an inactive call. Active and inactive are the calls of the source.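 Rule for the calls: active = inhibition above the hit cutoff set in the earlier primary screen (cut at about 27% in these data); inactive = the rest.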
# Target: Protein phosphatase methylesterase 1 (Homo sapiens) (UniProt Q9Y570)
# Test: human PME-1 methylesterase inhibition confirmation – biochemical, fluorescence polarization, FP-Rh probe, triplicate (AID 2171);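 note: 0% = enzyme with DMSO and 100% = wells lacking PME-1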
# Conditions: recombinant PME-1, FP-Rh probe fluorescence polarization; at 5.9 µM; stronger effect = higher value
# Sequence of Protein phosphatase methylesterase 1 (Homo sapiens) (Q9Y570 whole entry, looked up): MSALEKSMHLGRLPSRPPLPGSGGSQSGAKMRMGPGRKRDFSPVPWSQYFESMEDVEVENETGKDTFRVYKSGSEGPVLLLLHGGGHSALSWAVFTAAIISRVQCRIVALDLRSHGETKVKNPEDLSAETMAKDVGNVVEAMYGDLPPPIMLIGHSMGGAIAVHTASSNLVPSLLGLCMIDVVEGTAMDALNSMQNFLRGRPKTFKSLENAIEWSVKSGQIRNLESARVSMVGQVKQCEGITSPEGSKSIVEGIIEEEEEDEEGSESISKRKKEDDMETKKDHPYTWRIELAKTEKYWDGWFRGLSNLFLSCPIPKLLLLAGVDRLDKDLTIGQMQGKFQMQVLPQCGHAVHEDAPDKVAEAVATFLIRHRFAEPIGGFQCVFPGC
row,SMILES,inhibition
1,Oc1ccc(/C=N/Nc2ccnc3cc(Cl)ccc23)c(O)c1,19%
2,CCOC(=O)c1ccc(NC(=O)Nc2ccc3c4c(cccc24)C(=O)N3CC)cc1,16.2%
3,CC1=NN(c2ccccc2)C(=O)/C1=C/c1c(O)n(-c2ccc(F)cc2)[nH]c1=O,52.1% (active)
4,CCNc1ccc2noc3c2c1C(=O)c1ccccc1-3,87.6% (active)
5,Cc1c(C(=O)O)cccc1-c1ccc(/C=N/Nc2ccc(Br)cc2)o1,39.6% (active)
6,Cc1cc(O)ccc1N=Cc1c(C(F)(F)F)[nH][nH]c1=O,12.2%
7,O=c1ccc2cc3c([nH]c4ccc(Br)cc43)oc-2c1O,-63.1%
8,CCc1ccc(S(=O)(=O)/N=C2\C=C(Nc3cccc(C(=O)O)c3)C(=O)c3ccccc32)cc1,38.4% (active)
9,Cc1cc2nc3ccc(N(C)C)cc3nc2cc1N,20%
10,CC1=Nc2ccccc2/C1=C\c1sc(Nc2ccc(C)cc2)nc1O,42.2% (active)
11,Fc1cccc2sc(Nc3nc4cc5c(cc4s3)OCO5)nc12,76.3% (active)
12,CC(=O)c1cc(O)c2ccccc2c1O,22.5%
13,O=C(CNc1cccc2ccccc12)N/N=C/C(Br)=C/c1ccccc1,-1.47%
14,COc1ccc2c(c1)CC/C(=C\Nc1ccc3c(c1)OCO3)C2=O,36.9% (active)
15,Cc1cc(-c2nnc(SCC(=O)Nc3nc(-c4ccc(Cl)cc4)cs3)o2)no1,-22.5%
16,CCc1ccc2nc3sc(C(=O)Nc4nnc(CC)s4)c(N)c3cc2c1,57.6% (active)
